From PubChem BioAssay
Shown are actives, neighbours in structure and some others; about 19% of the full set was active somewhere.
DT40 TDP1 no CPT – qHTS for Inhibitors of human tyrosyl-DNA phosphodiesterase 1 (TDP1): qHTS in cells in absence of CPT | DT40 Tdp1-/- hTDP1 cells, no CPT, ATP luminescence, 48 h | Potency, µM (series often up to 46.2 µM), hits mostly inhibitors | 15% of 420,000 active | AID 686978, 2013; note: nearly all actives have a fitted effect of over 55% in size
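Chicken DT40 Tdp1-/- cells stably complemented with human TDP1 were seeded at 400 cells/well with DMSO in place of 20 nM camptothecin. After compound pinning, cells grew at least 48 hr at 37 °C; viability read by CellTiter-Glo luminescence.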
HT1080 IDH1KD tx – HT-1080 IDH1 knockdown cell toxicity (counter line) | Potency, µM (titrated, usually from 46.1 µM), most hits filed as cytotoxic | 2% of 360,000 active | HT-1080 IDH1 knockdown viability, ATP luminescence, 48 h | AID 686971
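After a 2 h attachment period, IDH1KD HT-1080 cells took pin-transferred compound for 48 h at 37 °C; ATP-based luminescence after 10 min room-temperature reagent incubation reported viability.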
KB-3-1 tox – KB-3-1 parental cell cytotoxicity; KB-3-1 viability, CellTiter-Glo ATP luminescence, 72 h; Potency, µM (series often up to 46.1 µM), most hits filed as cytotoxic; 1.4% of 400,000 active; AID 1347075; note: nearly all actives have a fitted effect of over 60% in size
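Screening of KB-3-1 cells (DMEM, 10% FBS, phenol-red free) ran from lowest to highest compound concentration; after 72 h at 37 °C viability was read luminescently and curves fitted.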
TDP1 cell CPT – DT40-hTDP1 cell growth loss with CPT; chicken DT40 Tdp1-/-;hTDP1 cells + 20 nM CPT, ATP luminescence, 48 h; Potency, µM (top dose mostly 46.2 µM), hits mostly inhibitors; 12% of 420,000 active; AID 686979; note: nearly all actives have a fitted effect of over 55% in size
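Chicken DT40 Tdp1-/- cells stably complemented with human TDP1 were seeded at 400 cells/well in medium containing 20 nM camptothecin, exposed to pin-transferred compounds, and grown at 37 °C for at least 48 hr. Viability was read as ATP luminescence.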
KB-V1 cytotox – kills drug-selected multidrug resistant KB-V1 cells | KB-V1 MDR cells viability, CellTiter-Glo, 72 h | Potency, µM (highest dose often 46.1 µM), usual class: cytotoxic | 3.4% of 400,000 active; note: nearly all actives have a fitted effect of over 60% in size
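Cells of the MDR subline KB-V1 are plated, dosed with compound at multiple concentrations, and incubated 72 h at 37 degrees C; CellTiter-Glo is then added and luminescence read after 10 min.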
HT1080NT lethal – kills 2HG-producing HT-1080-NT fibrosarcoma cells. HT-1080-NT fibrosarcoma viability, CellTiter-Glo ATP luminescence, 48 h. Potency, µM (highest dose often 46.1 µM), actives largely listed as cytotoxic. 1.6% of 360,000 active. AID 686970;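 note: NT is the 2HG producing partner of a matched IDH1 knockdown line; nearly all actives have a fitted effect of over 55% in size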
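HT-1080-NT fibrosarcoma cells (2HG-overproducing), 750 cells/well in RPMI with 5% FBS, dosed after 2 h and incubated 48 h at 37C. CellTiter-Glo luminescence normalized to DMSO and no-cell wells; concentration-response curves fitted and classed.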
Of the large screens only hits and unclear results are named; the others gave an inactive call. Calls come from the whole dose curve; as a rule, active = well fitted curve in the direction sought with a large enough effect; inconclusive = small, poorly fitted or top-dose-only effect, or another doubt; inactive = no such curve, though single readings can be large; an effect the other way counts as inactive or inconclusive.

COc1ccc(NC(=O)CN2CCC(C(=O)c3ccc(C)cc3)CC2)c(OC)c1	DT40 TDP1 no CPT inconclusive, TDP1 cell CPT inconclusive
O=C(NC(Sc1ccc(Cl)cc1)C(=O)O)c1ccccc1 (configuration not stated)	DT40 TDP1 no CPT inconclusive, TDP1 cell CPT 21µM
COc1cccc(NC(=O)C2CCCN(c3ncnc4onc(C)c34)C2)c1 (configuration not stated)	DT40 TDP1 no CPT 20.6µM, TDP1 cell CPT 20.6µM, KB-V1 cytotox inconclusive (no result: HT1080 IDH1KD tx, HT1080NT lethal)
CCOC(=O)c1sc2ccccc2c1S(=O)(=O)N1CCN(c2ccccc2)CC1	DT40 TDP1 no CPT inconclusive, TDP1 cell CPT inconclusive, KB-V1 cytotox inconclusive (no result: HT1080 IDH1KD tx, HT1080NT lethal)
CCOC(=O)C1=CCN(S(=O)(=O)c2ccccc2Cl)C1c1cccc(Cl)c1 (configuration not stated)	DT40 TDP1 no CPT inconclusive, HT1080 IDH1KD tx inconclusive, TDP1 cell CPT inconclusive, HT1080NT lethal inconclusive
COc1ccccc1N(C)S(=O)(=O)c1ccc(C(=O)N(CC(N)=O)C(C)C)cc1	DT40 TDP1 no CPT inconclusive, KB-V1 cytotox inconclusive
COCCn1c(SCC(=O)NCCCN2CCCC2=O)nc2sc3c(c2c1=O)CCCC3	KB-V1 cytotox 21µM
N=c1ccn2c(n1)O[C@H]1[C@@H](CO)[C@H](O)O[C@H]12	DT40 TDP1 no CPT 0.0058µM, TDP1 cell CPT 0.0366µM, KB-V1 cytotox inconclusive, HT1080NT lethal inconclusive
CC(=O)C(C(c1ccccc1)N1CCOCC1)N1CCOCC1 (configuration not stated)	DT40 TDP1 no CPT 18µM, KB-3-1 tox inconclusive, TDP1 cell CPT inconclusive
CCCCCCC(=O)N(O)C1CC(=O)N(c2ccc(Br)cc2)C1=O (configuration not stated)	DT40 TDP1 no CPT 18.4µM, HT1080 IDH1KD tx 15.8µM, TDP1 cell CPT 20.6µM, HT1080NT lethal inconclusive
CC(C)c1ccc(NC(=O)C(NS(=O)(=O)c2ccc3c(c2)CCC(=O)N3)c2ccccc2)cc1 (configuration not stated)	DT40 TDP1 no CPT inconclusive, TDP1 cell CPT 20.6µM (no result: HT1080 IDH1KD tx, HT1080NT lethal)
CCN1CCN(CC(=O)N2N=C(c3ccc(OC)cc3)CC2c2ccc(OC)cc2)C(=O)C1=O (configuration not stated)	none
COc1cc(C(=O)OCC(=O)N2CCCC2=O)cc(OC)c1C	none
O=C(CN(C(=O)CCC(=O)Nc1nccs1)c1ccc(F)cc1)NCc1ccc(F)cc1	none
COc1ccc(-c2c(-c3ccc(O)cc3O)n[nH]c2C)cc1OC	DT40 TDP1 no CPT 18.4µM, HT1080 IDH1KD tx inconclusive, KB-3-1 tox inconclusive, TDP1 cell CPT inconclusive, KB-V1 cytotox inconclusive, HT1080NT lethal inconclusive
COC(=O)CSc1nc(C)cc(Oc2ccccc2)n1	KB-V1 cytotox inconclusive
O=C(NCCCCc1ccccc1)c1cccc(NC(=O)C2CCCCC2)c1	DT40 TDP1 no CPT 26µM, TDP1 cell CPT inconclusive
Cc1nc(-c2ccc(O)c(O)c2)cs1	DT40 TDP1 no CPT inconclusive, TDP1 cell CPT 16µM
Cc1cc(C)c2sc(N(CCCN(C)C)C(=O)c3ccc(Br)s3)nc2c1	DT40 TDP1 no CPT 14.6µM, HT1080 IDH1KD tx inconclusive, TDP1 cell CPT inconclusive, HT1080NT lethal 23.1µM
COc1ccc(C(=O)NCc2ccc3c(c2)CCN3C(C)=O)cc1OC	none (no result: HT1080 IDH1KD tx, KB-3-1 tox, KB-V1 cytotox, HT1080NT lethal)
COc1c(F)c(F)c(C(=O)Nc2ccc(N3CCN(C(C)=O)CC3)c(Cl)c2)c(F)c1F	DT40 TDP1 no CPT inconclusive, TDP1 cell CPT inconclusive
CC(C)OC(=O)c1cccnc1N1CCN(c2cccc(Cl)c2)CC1	DT40 TDP1 no CPT 16.4µM, TDP1 cell CPT inconclusive
CCOC(=O)CSc1nc2ccccc2c(=O)n1CCN1CCOCC1	KB-V1 cytotox 13µM
CC(=O)Nc1ccc(N2CCOCC2)c(S(=O)(=O)Nc2ccccc2Cl)c1	none
C=CC[C@@H](Cc1ccc(F)cc1)C(=O)OC[C@H]1CCCN1C(=O)[C@@H](CC=C)CC(=O)N[C@H](CO)Cc1ccccc1	DT40 TDP1 no CPT inconclusive, TDP1 cell CPT inconclusive
CC(C)(C)c1cc(C(=O)O)n(Cc2ccc(Cl)cc2Cl)n1	TDP1 cell CPT 14.6µM
COc1ccc(N=CC2CCCCC2=O)c([N+](=O)[O-])c1 (configuration not stated)	DT40 TDP1 no CPT inconclusive, TDP1 cell CPT inconclusive, KB-V1 cytotox inconclusive
Cc1ccccc1CN(C)C[C@@H]1OCc2cnnn2CCCC(=O)N([C@@H](C)CO)C[C@H]1C	KB-V1 cytotox inconclusive
Cc1ccccc1C(=O)N1CCc2cc(-c3nc(NC(=O)Cc4ccc5c(c4)OCO5)sc3C)ccc21	DT40 TDP1 no CPT 6.5µM, KB-3-1 tox inconclusive, TDP1 cell CPT 7.3µM
Cc1cc(OCC(=O)N2CCc3ccccc3C2)c2c(-c3ccccc3)cc(=O)oc2c1	DT40 TDP1 no CPT inconclusive, HT1080 IDH1KD tx inconclusive, KB-3-1 tox inconclusive, TDP1 cell CPT 23µM, HT1080NT lethal inconclusive
Cc1csc2nc(O)c(C(=O)NCCCN3CCCC3=O)c(=O)n12	KB-V1 cytotox 18µM
CCOC(=O)c1cc(S(=O)(=O)Nc2ccc(C)cc2Cl)[nH]n1	none (no result: HT1080 IDH1KD tx, HT1080NT lethal)
Cc1cc(OCc2cc(C(=O)NC(C)c3cnn(C)c3)no2)cc(C)c1Cl (configuration not stated)	DT40 TDP1 no CPT 16µM, TDP1 cell CPT 18µM, KB-V1 cytotox inconclusive
CN(C)c1ccc(C(=O)OCc2ccccc2)cc1	none
CCC(=O)c1ccc(OCCSc2ncccn2)cc1	DT40 TDP1 no CPT 18µM, TDP1 cell CPT inconclusive
NC(c1ccccc1)c1csc(Nc2ccccn2)n1 (configuration not stated)	DT40 TDP1 no CPT 21µM, TDP1 cell CPT inconclusive
